High-throughput results: PubChem, National Center for Advancing Translational Sciences (NCATS)
MCF10A rereplic – DNA re-replication induction in MCF 10a cells | 350,000 tested, 2.9% active | Potency, µM (highest dose often 46.1 µM), usual class: activators | MCF 10A DNA re-replication, Hoechst nuclear intensity, 48 h; also: nearly all actives have a fitted effect of over 50% in size
HT1080 IDH1KD tx – kills HT-1080 cells with IDH1 knockdown | 360,000 tested, 2% active | HT-1080 IDH1 knockdown viability, ATP luminescence, 48 h | Potency, µM (top dose mostly 46.1 µM), hits mostly cytotoxic
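Viability of IDH1-knockdown HT-1080 fibrosarcoma cells was assessed by CellTiter-Glo after 48 h at 37 °C with titrated compound; concentration-effect curves were classified by fit quality and response size.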
SW480 rerep – inducers of DNA re-replication in SW480 colon cancer cells; SW480 DNA re-replication, Hoechst DNA content imaging, 48 h; Potency, µM (doses to about 46.1 µM), most hits filed as activators; 340,000 tested, 1.8% active; also: nearly all actives have a fitted effect of over 55% in size
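DNA re-replication was detected as more nuclei of elevated Hoechst intensity after 48 hr exposure to compound (23 nL pinned per well of 250 cells).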
KB-3-1 cytotox – kills parental KB-3-1 adenocarcinoma cells | KB-3-1 viability, CellTiter-Glo ATP luminescence, 72 h | Potency, µM (highest dose often 46.1 µM), most hits filed as cytotoxic | 400,000 tested, 1.4% active; also: nearly all actives have a fitted effect of over 60% in size
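Multi-concentration cytotoxicity screen in KB-3-1 cells grown in DMEM lacking phenol red with 10% FBS. After 72 h at 37 °C with compound, ATP-dependent luminescence was recorded.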
KB-V1 cytotox – kills drug-selected multidrug resistant KB-V1 cells | Potency, µM (doses to about 46.1 µM), actives largely listed as cytotoxic | AID 1347076 | KB-V1 MDR cells viability, CellTiter-Glo, 72 h | 400,000 tested, 3.4% active; also: nearly all actives have a fitted effect of over 60% in size
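Luminescent ATP read-out (CellTiter-Glo, 10 min) measures survival of drug-selected KB-V1 MDR cells after 72 h, 37 degrees C compound exposure. Medium: phenol-red-free DMEM, 10% FBS. Values from fitted concentration-response curves.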
HT1080NT lethal – kills 2HG-producing HT-1080-NT fibrosarcoma cells. HT-1080-NT fibrosarcoma viability, CellTiter-Glo ATP luminescence, 48 h. Potency, µM (series often up to 46.1 µM), usual class: cytotoxic. 360,000 tested, 1.6% active. AID 686970;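 also: NT is the 2HG producing partner of a matched IDH1 knockdown line; nearly all actives have a fitted effect of over 55% in size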
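Luminescent CellTiter-Glo readout after 48 hours of compound exposure at 37 degrees C defined viability of HT-1080-NT cells. Activity was normalized to DMSO wells and cell-free media wells; concentration-response curves were fitted and assigned curve classes.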
A number is an active result; - = inactive; ? = inconclusive; . = not tested or not shown; ! = a repeat was not active; [ ] = dose if it differs, or a comment. Most compounds without a hit are left out; they make up all but 8% or so of the library. Calls follow the shape of the dose curve; as a rule, active = well fitted curve in the direction sought with a large enough effect; inconclusive = small, poorly fitted or top-dose-only effect, or another doubt; inactive = no such curve, though single readings can be large; an effect the other way counts as inactive or inconclusive.

SMILES	MCF10A rereplic	HT1080 IDH1KD tx	SW480 rerep	KB-3-1 cytotox	KB-V1 cytotox	HT1080NT lethal
O=C(/C=C\c1ccco1)Oc1cccc2cccnc12	?	14.6µM	-	?	-	?
O=C(O[C@H]1[C@H](Cc2ccccc2)NS(=O)(=O)[C@H]2CC3C=C[C@]12O3)c1ccc(Br)cc1	.	.	.	-	?	.
COc1ccc(NS(=O)(=O)c2cc(-c3cnc(C4CC4)o3)ccc2C)cc1	5.8µM	21µM	?	13µM	?	?
O=C(Nc1ccc(N2CCN(C(=O)c3cccs3)CC2)c(Cl)c1)c1ccco1	?	?	-	?	3.7µM	-
c1ccc2c(Nc3nc(N4CCOCC4)c4ccccc4n3)cccc2c1	18µM	15µM	?	?	?	21µM
Cn1ccc2c(OCC(=O)Nc3cc(C(F)(F)F)ccc3Cl)cccc2c1=O	.	.	.	-	-	.
COc1ccccc1-n1cnc2cc(NC(=O)c3ccco3)ccc21	-	?	-	?	?	11.2µM
CCN1CCN(c2cc(C)c3cc(NC(=O)c4ccc(OC)c(OC)c4)ccc3n2)CC1	-	?	?	3.7µM!	4.1µM!	-
CC1(C)Cc2c(c(-c3ccco3)nc3sc4c(NCCCO)ncnc4c23)CO1	-	-	-	-	?	-
Nc1nnn(CC(=O)N/N=C/c2cn[nH]c2-c2ccccc2)n1	-	-	?	-	-	-
Nc1c(C(=O)Nc2ccc3c(c2)OCCO3)nnn1Cc1ccc(Br)cc1	-	-	-	-	-	-
CCC(=O)Nc1ccc2c(c1)ncn2-c1ccccc1OC	-	-	-	-	-	-
CC(=O)C1=C(C)NC(SCC(=O)c2cc(Cl)ccc2Cl)=C(C#N)C1c1ccco1 (stereo not given)	?	?	?	-	-	?
CN(c1ccccc1)S(=O)(=O)c1cccc(NC(=O)CSc2nncs2)c1	-	-	?	?	4.1µM	-
CC(C)Nc1nc(-c2cccnc2)nc(-c2ccccc2)c1C#N	-	-	-	-	-	-
CN(Cc1ccccc1)c1ccc(/C=C/c2nc3ccccc3s2)cc1	.	.	.	7.31µM	-	.
Cc1cc(C)nc(Sc2ncnc(N)c2[N+](=O)[O-])n1	21µM	?	?	?	-	?
C=C1NN(Cc2ccccc2)C(=O)N1c1ccc(OCc2ccccc2)cc1	.	.	.	-	-	.
CC(=O)c1ccc(S(=O)(=O)NCC(=O)NC(c2nc3ccccc3[nH]2)C(C)C)cc1 (stereo not given)	-	-	-	-	?	-
COc1ccc(C2NC(=O)NC3=C2CCc2ccccc23)cc1 (stereo not given)	?	18µM	?	18µM	13µM	15µM
O=C(CSc1nnc(-c2ccco2)c(-c2ccco2)n1)Nc1ccccc1	-	-	-	-	-	-
COc1ccc(-c2nc(CSCC(=O)NCCC3=CCCCC3)c(C)o2)cc1OC	-	-	-	-	20.6µM	-
Cc1cc2oc(=O)cc(CN(C)Cc3ccccc3F)c2cc1Cl	-	-	-	-	-	-
COCCNC(=O)CCCC(=O)NCCOC	-	-	-	-	-	-
Cc1cccc2nc(-c3ccccn3)c(Nc3ccccc3)n12	.	.	.	-	6.5µM	.
SMILES	MCF10A rereplic	HT1080 IDH1KD tx	SW480 rerep	KB-3-1 cytotox	KB-V1 cytotox	HT1080NT lethal
O=C(Nc1ccc([N+](=O)[O-])cc1Cl)c1ccccc1O	.	.	.	2.91µM!	16.4µM	.
C1=C/C(=C2/C=Cc3ccccc32)c2ccccc2N1	.	.	.	4.6µM	2.3µM	.
COc1cc(NC(=O)CN2C(=O)CCc3cc(Br)ccc32)cc(OC)c1OC	.	.	.	-	-	.
Cc1c(C(=O)N/N=C/c2cccnc2)sc(=S)n1C	-	-	?	-	-	-
CC(C)(C)CC(=O)NCC(c1ccc2c(c1)OCO2)N1CCN(c2ccccc2)CC1 (stereo not given)	.	.	.	-	-	.
COc1ccc(CN(C)C(=O)CNC(=O)c2sc3ccccc3c2Cl)c(OC)c1	.	-	.	-	?	-
CC(=O)c1ccc(CCCCc2ccc(C(C)=O)cc2)cc1	?	-	-	-	-	-
CCOCc1nnc(NC(=O)c2c(-c3ccccc3)noc2C)s1	-	-	-	-	-	-
Cc1ccc(C(=O)CCS(=O)(=O)c2ccc(Cl)cc2)cc1	3.3µM	-	9.2µM	-	-	-
O=C(/C=C/c1cccc(Cl)c1)c1nc2ccccc2[nH]1	?	?	?	?	-	?
C#CCSc1nc(Cc2ccc(Cl)cc2)nc2ccccc12	?	-	-	-	16µM	-
COc1cc(-c2nnc(CSc3nnc(Nc4ccc(C(C)C)cc4)s3)o2)cc(OC)c1OC	14.6µM	16.4µM	-	-	20.6µM	?
O=C(NC(c1ccccc1)c1ccc2ccccc2n1)C1CCN(Cc2ccc(Oc3ccccc3)cc2)CC1 (stereo not given)	.	13µM	.	-	-	?
COc1ccc(C(=O)N=c2sc3c(C)ccc(OC)c3n2C)cc1OC	-	-	-	?	18.4µM	-
CCOC(=O)C1=C(C)NC(=O)NC1c1cccc(OC)c1OCc1ccccc1Cl (stereo not given)	?	?	-	-	13µM	-
COc1ccc(C(Nc2cc(C)ccn2)c2ccc3ccc(C)nc3c2O)cc1 (stereo not given)	-	-	?	-	-	-
CSc1ccc(S(=O)(=O)N2c3ccccc3CC2C)cc1 (stereo not given)	?	?	?	?	?	-
Cc1ccc(S(=O)(=O)N2CCCC(C(=O)NC3CCCC3)C2)cc1Cl (stereo not given)	-	-	-	?	13µM	-
CC1CCCCN1C(=O)c1cc(-c2ccc(Cl)c(Cl)c2)on1 (stereo not given)	?	-	-	-	18µM	-
COc1cc(OC)cc(-c2c(-c3cccs3)c3cc(-c4ccc(C(N)=O)cc4)ccc3n2C)c1	16µM	-	?	?	-	-
CNc1nc(NCc2ccccc2)c2ccccc2n1	?	?	-	?	-	?
O=C(CCSc1nc(-c2ccc3c(c2)OCO3)cc(C(F)(F)F)n1)NCc1ccccc1	?	?	-	-	-	-
O=C(CCC1CCCCC1)Nc1ccccc1-c1ccccc1	-	-	-	-	?	-
COC(=O)/C(C#N)=C/c1c(N2CCN(c3ccc(OC)cc3)CC2)nc2c(C)cccn2c1=O	-	-	-	-	-	-
COc1ccc(CN(C)C(=O)CNC(=O)c2sc3ccccc3c2Cl)c(OC)c1OC	-	-	-	?	5.8µM	-
COc1ccccc1C(=O)N1CCN(c2nc3cc(C)cc(C)c3cc2C#N)CC1	.	-	.	-	?	-
Cc1ccc(C)c2c1NC(C(=O)O)C1CC=CC21 (stereo not given)	.	.	.	-	?	.
Cc1ccn2c(Nc3ccc4c(c3)OCO4)c(-c3ccc(N(C)C)cc3)nc2c1	.	.	.	-	-	.
